Counter-ions that a name gives are not always drawn. ± gives the standard deviation of the averaged measurements.
Legend:
DLD1 [1] = assay: cell viability (CellTiter-Glo) relative to plate median (fraction of plate median); higher = more viable cells; details: 10 µM, treatment time 24 h
Procedure, shortened: (§1)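 Kinase inhibitor library compounds were added at a final 10 µM for 24 h to colorectal cancer cells in 384-well plates, 24 h after seeding. The cells stably expressed lentiviral TCF/Wnt firefly luciferase reporters. Firefly luciferase and CellTiterGlo luminescence came from parallel plates, and each well was normalised to its plate median (webcellHTS2, additive, untransformed), averaged over two independent replicates.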

HCT116 [2] = assay: as above; details: 10 µM; treatment time 24 h; reporter: TCF4/Wnt
Procedure, shortened: as §1

SW480 [3] = assay: as above; details: 10 µM; treatment time 24 h; reporter: 7TFP
Procedure, shortened: as §1

DLD1 [4] = assay: TCF/Wnt firefly luciferase reporter signal relative to plate median (fraction of plate median); higher = higher Wnt reporter signal; details: 10 µM, treatment time 24 h
Procedure, shortened: as §1

HCT116 [5] = assay: as above; details: 10 µM; treatment time 24 h; reporter: TCF4/Wnt
Procedure, shortened: as §1

SW480 [6] = assay: as above; details: 10 µM; treatment time 24 h; reporter: 7TFP
Procedure, shortened: as §1

DLD1 [7] = assay: cell viability (CellTiter-Glo) relative to plate median (fraction of plate median); higher = more viable cells; details: 5 µM; treatment time 24 h; reporter: 7TFP
Procedure, shortened: (§2)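 Library compounds, at a final 5 µM, stayed on reporter cells for 24 h. The cells were colorectal cancer lines stably transduced with lentiviral TCF/Wnt firefly luciferase reporters, seeded in 384-well plates 24 h before dosing. Firefly luciferase or CellTiterGlo luminescence from parallel plates was normalised to the plate median in webcellHTS2 (additive, no log transformation), and two independent replicates were averaged.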

HCT116 [8] = assay: as above; details: 5 µM; treatment time 24 h; reporter: TCF4/Wnt
Procedure, shortened: as §2

SW480 [9] = assay: as above; details: 5 µM; treatment time 24 h; reporter: 7TFP
Procedure, shortened: as §2

DLD1 [10] = assay: TCF/Wnt firefly luciferase reporter signal relative to plate median (fraction of plate median); higher = higher Wnt reporter signal; details: 5 µM; treatment time 24 h; reporter: 7TFP
Procedure, shortened: as §2

SW480 [11] = assay: as above; details: 5 µM; treatment time 24 h; reporter: 7TFP
Procedure, shortened: as §2

SMILES	cell viability (DLD1 [1]; reporter: 7TFP)	cell viability (DLD1 [1]; reporter: TCF4/Wnt)	cell viability (HCT116 [2])	cell viability (SW480 [3])	TCF/Wnt firefly luciferase reporter signal (DLD1 [4]; reporter: 7TFP)	TCF/Wnt firefly luciferase reporter signal (DLD1 [4]; reporter: TCF4/Wnt)	TCF/Wnt firefly luciferase reporter signal (HCT116 [5])	TCF/Wnt firefly luciferase reporter signal (SW480 [6])	cell viability (DLD1 [7])	cell viability (HCT116 [8])	cell viability (SW480 [9])	TCF/Wnt firefly luciferase reporter signal (DLD1 [10])	TCF/Wnt firefly luciferase reporter signal (SW480 [11])
Cc1cc2c(F)c(Oc3ncnn4cc(OC[C@@H](C)O)c(C)c34)ccc2[nH]1	0.958 ± 0.13	1.01 ± 0.028	1.16 ± 0.014	0.942 ± 0.021	0.846 ± 0.22	1.05 ± 0.13	0.961 ± 0.11	0.978 ± 0.031					
Cc1cc(Nc2cc(N3CCN(C)CC3)nc(/C=C/c3ccccc3)n2)n[nH]1	0.88 ± 0.03	0.942 ± 0.061	0.678 ± 0.019	0.9085 ± 0.0035	1.06 ± 0.11	1.01 ± 0.21	1.23 ± 0.33	0.687 ± 0.28					
CN1CC[C@H](c2c(O)cc(O)c3c(=O)cc(-c4ccccc4Cl)oc23)[C@H](O)C1 [Flavopiridol hydrochloride]	1.27 ± 0.2	1.24 ± 0.092	0.865 ± 0.29	1.36 ± 0.11	0.393 ± 0.14	0.227 ± 0.069	0.196 ± 0.047	0.869 ± 0.0099					
CN(C)C/C=C/C(=O)Nc1cc2c(Nc3ccc(F)c(Cl)c3)ncnc2cc1O[C@H]1CCOC1 [Afatinib (BIBW2992)]	0.916 ± 0.074	0.843 ± 0.0092	0.635 ± 0.19	1.18 ± 0.042	0.292 ± 0.089	0.407 ± 0.0014	0.131 ± 0.091	0.447 ± 0.19					
Nc1nc(N)c2nc(-c3cccc(O)c3)cnc2n1	1.09 ± 0.014	1.08 ± 0.021	0.97 ± 0.018	1.04 ± 0.064	1.4 ± 0.26	1.15 ± 0.085	1.33 ± 0.31	1.34 ± 0.042					
CCCNC(=O)Nc1ccc(Oc2ncnc3cc(OC)c(OC)cc23)cc1Cl	1.15 ± 0.085	1.02 ± 0.03	1.15 ± 0.035	0.9145 ± 0.005	1.2 ± 0.085	1.11 ± 0.085	1.04 ± 0.042	0.975 ± 0.14					
CC1(C)CNc2cc(NC(=O)c3cccnc3NCc3ccncc3)ccc21 [Motesanib Diphosphate]	1.015 ± 0.0071	0.978 ± 0.074	1.08 ± 0.021	0.8805 ± 0.0021	1.14 ± 0.12	0.952 ± 0.17	1.19 ± 0.19	0.971 ± 0.11					
Cc1cc(CN2CCN(c3c(Br)cnc4nc(-c5ccc(N6CCN(C)CC6)cc5)[nH]c34)CC2)no1	1.09 ± 0.23	1.01 ± 0.021	1.04 ± 0.014	1.08 ± 0.057	1.42 ± 0.15	1.49 ± 0.18	1.72 ± 0.46	1.34 ± 0.4					
CN(C)Cc1cccc(N=C(c2ccccc2)c2c(O)[nH]c3cc(C(=O)N(C)C)ccc23)c1	1.13 ± 0.057	0.947 ± 0.0014	1.13 ± 0.099	1.19 ± 0.035	0.966 ± 0.12	0.85 ± 0.061	1.11 ± 0.16	1.11 ± 0.014					
Cc1c(CN2CCN(C(=O)[C@H](C)O)CC2)sc2c(N3CCOCC3)nc(-c3cnc(N)nc3)nc12	0.999 ± 0.13	0.9185 ± 0.0064	0.679 ± 0.16	1.1 ± 0.092	0.287 ± 0.056	0.419 ± 0.11	0.577 ± 0.21	0.764 ± 0.017					
Cc1cc(C)c(/C=C2\C(=O)Nc3ccccc32)[nH]1 [Semaxanib (SU5416)]	0.951 ± 0.016	1.02 ± 0.038	1.2 ± 0.071	0.879 ± 0.028	1.47 ± 0.021	1.335 ± 0.0071	0.91 ± 0.11	1.04 ± 0.021					
COc1cc(OC)c(/C=C/S(=O)(=O)Cc2ccc(OC)c(NCC(=O)O)c2)c(OC)c1	0.988 ± 0.074	1.01 ± 0.025	0.631 ± 0.14	1.04	0.726 ± 0.011	0.772 ± 0.0014	0.198 ± 0.013	0.694 ± 0.069					
C=CC(=O)Nc1cccc(Sc2nc(Nc3ccc(N4CCN(C)CC4)cc3)ncc2Cl)c1	1.1 ± 0.035	1.02 ± 0.15	1.02	1.195 ± 0.0071	1.79 ± 0.25	1.15 ± 0.22	1.64 ± 0.67	1.32 ± 0.58					
O=C(O)c1ccc(Nc2ncc3c(n2)-c2ccc(Cl)cc2C(c2c(F)cccc2F)=NC3)cc1	1.06 ± 0.028	0.993 ± 0.067	0.982 ± 0.0042	1.01 ± 0.055	1.1 ± 0.19	1.11 ± 0.042	1.375 ± 0.0071	0.9575 ± 0.00071					
Cc1coc2c1C(=O)C(=O)c1c-2ccc2c1CCCC2(C)C									1.03 ± 0.043	0.999 ± 0.016	1.05 ± 0.028	0.785 ± 0.064	0.994 ± 0.14
CC1(C)S[C@@H]2[C@H](NC(=O)[C@H](N)c3ccccc3)C(=O)N2[C@H]1C(=O)O									0.963 ± 0.0099	1.14 ± 0.13	0.969 ± 0.1	1 ± 0.083	0.917 ± 0.027
OC(CCN1CCCCC1)(c1ccccc1)C1CC2C=CC1C2 (stereo not drawn)									0.9145 ± 0.0021	1.01 ± 0.12	0.947 ± 0.052	0.92 ± 0.23	0.835 ± 0.028
NCCCCCC(=O)O									0.888 ± 0.054	1.02 ± 0.014	0.972 ± 0.083	1 ± 0.11	1.01 ± 0.081
Nc1c(Br)cc(Br)cc1CN[C@H]1CC[C@H](O)CC1									0.914 ± 0.066	1.09 ± 0.11	0.946 ± 0.029	0.944 ± 0.19	0.887 ± 0.016
CC(C[N+](C)(C)C)OC(N)=O (stereo not drawn)									1.14 ± 0.035	0.8 ± 0.48	1.1 ± 0.12	0.925 ± 0.037	1.05 ± 0.071
Cc1ccc(NC(=O)c2cccc(N(C)C)c2)cc1NC(=O)c1ccc(O)cc1	1.11 ± 0.16	1.095 ± 0.0071	1.23 ± 0.11	0.907 ± 0.033	1.07 ± 0.092	1.12 ± 0.014	1.04 ± 0.035	0.955 ± 0.092					
Cc1cc(C(C)Nc2ccccc2)c2nc(N3CCOCC3)cc(=O)n2c1 (stereo not drawn)	0.997 ± 0.13	0.909 ± 0.04	1.115 ± 0.0071	0.909 ± 0.071	1.15 ± 0.11	1.21 ± 0.05	1.15 ± 0.092	0.679 ± 0.3					
CC(=O)C1=C(CO)C(=O)c2cccc(O)c2C1=O [Bhimamycin E]									1.05 ± 0.042	1.04 ± 0.068	0.9945 ± 0.0021	0.983 ± 0.14	1.01
CC(C)(C)CC(C)(C)c1ccc(O)c(Cc2ccc(Cl)cc2Cl)c1									0.987 ± 0.075	1.05 ± 0.05	1.03 ± 0.014	0.86 ± 0.012	0.891 ± 0.11
COc1ccc(C(=O)c2ccccc2O)c(O)c1									0.953 ± 0.022	0.977 ± 0.0028	0.952 ± 0.016	1.16 ± 0.042	1.06 ± 0.057
CC(=O)Oc1c(C)cccc1C(=O)O									0.9705 ± 0.0064	0.966 ± 0.039	1.02 ± 0.063	0.884 ± 0.13	0.979 ± 0.087

Reference: the supplement of paper PMC6522484
